Measured values taken from PubChem BioAssay.
Calls of active or inactive are those of the source. Unless noted, the rule behind the calls is not given here.

Legend:
[1] = test system: Wnt5a (protein binding on small-molecule microarray); assay: small molecules binding Wnt5a protein – biophysical, small-molecule microarray, 635/667 nm fluorescence, primary screen (AID 1142); conditions: 635 nm fluorescence, higher = more signal;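 note: fluorescence read at 667 nm with signal to noise per printed feature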
[2] = ATP-based viability of Huh7 replicon cells – cell-based, CellTiter-Glo luminescence, basal, 48 h, cytotoxicity control for HCV replication inhibitor project, primary screen (AID 1143); conditions: higher = more signal, called active from +8 up or from −8 down;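 note: Huh7 hepatoma cells carrying a hepatitis C replication reporter with no stimulus; test concentration not given here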
[3] = Pseudomonas biofilm growth suppression – PAO1 strain, BacTiter-Glo luminescence, LB-PBS, primary screen (AID 1144); conditions: P. aeruginosa PAO1 biofilm, 12 h, higher = more signal
[4] = basal CRE-LacZ reporter activity in PC12 – cell-based, unstimulated, primary screen (AID 1145); conditions: no forskolin, luminescence, 4.5 h, higher = more signal, called active from +8 up or from −8 down
[5] = forskolin-driven CRE-LacZ activity in PC12 – cell-based, CRE-LacZ reporter, forskolin-stimulated, primary screen (AID 1146); conditions: luminescence, 4.5 h, higher = more signal, called active from +8 up or from −8 down;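 note: PC12 cells with 6xCRE LacZ reporter stimulated by forskolin 10 µM; beta-galactosidase reporter signal reflecting CREB driven transcription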
[6] = target: Streptavidin (Streptomyces avidinii) (UniProt P22629); assay: compounds binding control protein streptavidin – biophysical, small-molecule microarray, 635/667 nm fluorescence, artefact control for SMM compound annotation, primary screen (AID 1147); conditions: higher = more signal;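 note: signal reflects streptavidin binding to arrayed compounds as a control protein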
Sequence of Streptavidin (Streptomyces avidinii) (P22629 whole entry, looked up): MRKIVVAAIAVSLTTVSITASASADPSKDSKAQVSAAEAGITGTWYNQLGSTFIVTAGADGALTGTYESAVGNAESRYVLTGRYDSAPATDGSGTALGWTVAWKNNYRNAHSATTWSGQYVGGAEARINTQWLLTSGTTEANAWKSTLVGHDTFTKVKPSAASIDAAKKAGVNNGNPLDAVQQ

[7] = probe aInhba binding on compound microarray – biochemical, small-molecule microarray, 635/667 nm fluorescence, primary screen (AID 1148); conditions: higher = more signal;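 note: score merges 667nm spot fluorescence with signal-to-noise for antibody binding to printed compounds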
Torsin-1A (Homo sapiens) [8] = target: Torsin-1A (Homo sapiens) (UniProt O14656); assay: TOR1A wild-type binding on microarray – cell lysate, small-molecule microarray, lysate, 635/667 nm, primary screen (AID 1149); conditions: COS7 hTOR1A-WT lysate, 635 nm fluorescence, higher = more signal
Sequence of Torsin-1A (Homo sapiens) (O14656 whole entry, looked up): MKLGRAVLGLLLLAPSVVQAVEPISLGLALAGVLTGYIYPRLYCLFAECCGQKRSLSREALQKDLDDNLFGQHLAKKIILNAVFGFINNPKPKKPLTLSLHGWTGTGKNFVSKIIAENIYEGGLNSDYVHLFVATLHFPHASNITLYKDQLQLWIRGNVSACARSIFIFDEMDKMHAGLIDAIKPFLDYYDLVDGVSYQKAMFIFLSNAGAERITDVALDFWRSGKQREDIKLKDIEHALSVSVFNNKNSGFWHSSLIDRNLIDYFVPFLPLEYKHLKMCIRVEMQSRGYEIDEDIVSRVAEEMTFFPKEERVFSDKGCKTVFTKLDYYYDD

Torsin-1A (Homo sapiens) [9] = target: Torsin-1A (Homo sapiens) (UniProt O14656); assay: torsin A mutant lysate binding on microarrays – cell lysate, small-molecule microarray, COS7 lysate, 635/667 nm fluorescence, primary screen (AID 1150); conditions: COS7 hTOR1A mutant lysate, 635 nm fluorescence, higher = more signal;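 note: score pools 667 nm emission and signal to noise measuring lysate protein binding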
[10] = test system: Sonic hedgehog protein (Shh); assay: Sonic hedgehog microarray binding compounds – biochemical, small-molecule microarray, 635/667 nm fluorescence, primary screen (AID 1151); conditions: 635 nm fluorescence, higher = more signal;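 note: Shh protein binding to compounds spotted on small-molecule microarray slides; score combines spot fluorescence intensity with signal-to-noise across triplicate slides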
[11] = optical density shifts of acrAB sulA E. coli – strain DRC41, OD650, 48 h, E. coli filamentation inducer project, primary screen (AID 1152); conditions: higher = more signal, called active from +8 up or from −8 down;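 note: E. coli MC1000 strain DRC41 lacking acrAB efflux pump and sulA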
[12] = probe aLefty1 binding on compound microarray – biochemical, small-molecule microarray, 635/667 nm fluorescence, primary screen (AID 1153); conditions: higher = more signal;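 note: score merges spot fluorescence with signal-to-noise ratio from the scanned slide images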
[13] = plasmodial surface anion channel blockers, osmotic lysis – cell-based, P. falciparum Indochina, OD700, 1 h, primary screen (AID 1154); conditions: P. falciparum Indochina infected RBC osmotic lysis, higher = more signal, called active from +8 up or from −8 down
[14] = plasmodial surface anion channel blockers, osmotic lysis – cell-based, P. falciparum Indochina, OD700, 2 h, primary screen (AID 1155);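 note: lysis reports solute entry through the parasite surface anion channel PSAC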; conditions: P. falciparum Indochina infected erythrocytes, higher = more signal, called active from +8 up or from −8 down
[15] = changes in parasitized red cell lysis, either direction – P. falciparum Indochina, OD700, 3 h, PSAC antagonist project, primary screen (AID 1156); conditions: P. falciparum-infected erythrocytes, osmotic lysis, higher = more signal, called active from +8 up or from −8 down
[16] = plasmodial surface anion channel blockers, osmotic lysis – cell-based, P. falciparum Indochina, OD700, 18 h, primary screen (AID 1157); conditions: P. falciparum Indochina infected erythrocytes, osmotic lysis OD700, 18 h; higher = more signal, called active from +8 up or from −8 down
[17] = S6 kinase pathway phospho-S6 level changes – cell-based, A549, cytoblot, luminescence, serum-stimulated, primary screen (AID 1158); conditions: 5 h, higher = more signal;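 note: serum-stimulated A549 lung adenocarcinoma cells; signal is phosphorylated S6 detected by cytoblot immunostaining with HRP secondary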
[18] = target: NADPH oxidase 2 (Homo sapiens) (UniProt P04839); assay: compounds shifting NOX2 Amplex Red fluorescence – cell-based, HEK293-NOX2, PMA-stimulated, NOX inhibitor project, primary screen (AID 1159); conditions: 45 min, higher = more signal, called active from +8 up or from −8 down; note: test concentration not given here
Sequence of NADPH oxidase 2 (Homo sapiens) (P04839 whole entry, looked up): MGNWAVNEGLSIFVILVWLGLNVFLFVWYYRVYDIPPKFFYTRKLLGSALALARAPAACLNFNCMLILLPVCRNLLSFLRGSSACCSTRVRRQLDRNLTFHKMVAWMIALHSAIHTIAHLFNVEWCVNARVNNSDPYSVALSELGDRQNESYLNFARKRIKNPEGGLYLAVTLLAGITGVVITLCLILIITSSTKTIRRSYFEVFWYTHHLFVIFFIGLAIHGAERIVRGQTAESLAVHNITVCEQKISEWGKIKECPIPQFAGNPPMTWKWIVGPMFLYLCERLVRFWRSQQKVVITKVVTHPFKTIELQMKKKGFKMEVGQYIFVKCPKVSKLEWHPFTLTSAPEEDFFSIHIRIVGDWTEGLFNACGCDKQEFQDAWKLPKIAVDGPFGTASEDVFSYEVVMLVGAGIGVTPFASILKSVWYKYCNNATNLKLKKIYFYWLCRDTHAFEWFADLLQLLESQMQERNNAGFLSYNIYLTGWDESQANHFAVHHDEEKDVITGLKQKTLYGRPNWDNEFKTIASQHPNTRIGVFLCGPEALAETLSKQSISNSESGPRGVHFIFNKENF

[19] = target: NADPH oxidase 4 (Homo sapiens) (UniProt Q9NPH5); assay: compounds shifting NOX4 Amplex Red fluorescence – cell-based, HEK293-NOX4, tetracycline-induced, NOX inhibitor project, primary screen (AID 1160); conditions: HEK293-NOX4, Amplex Red H2O2 fluorescence, 45 min; higher = more signal, called active from +8 up or from −8 down
Sequence of NADPH oxidase 4 (Homo sapiens) (Q9NPH5 whole entry, looked up): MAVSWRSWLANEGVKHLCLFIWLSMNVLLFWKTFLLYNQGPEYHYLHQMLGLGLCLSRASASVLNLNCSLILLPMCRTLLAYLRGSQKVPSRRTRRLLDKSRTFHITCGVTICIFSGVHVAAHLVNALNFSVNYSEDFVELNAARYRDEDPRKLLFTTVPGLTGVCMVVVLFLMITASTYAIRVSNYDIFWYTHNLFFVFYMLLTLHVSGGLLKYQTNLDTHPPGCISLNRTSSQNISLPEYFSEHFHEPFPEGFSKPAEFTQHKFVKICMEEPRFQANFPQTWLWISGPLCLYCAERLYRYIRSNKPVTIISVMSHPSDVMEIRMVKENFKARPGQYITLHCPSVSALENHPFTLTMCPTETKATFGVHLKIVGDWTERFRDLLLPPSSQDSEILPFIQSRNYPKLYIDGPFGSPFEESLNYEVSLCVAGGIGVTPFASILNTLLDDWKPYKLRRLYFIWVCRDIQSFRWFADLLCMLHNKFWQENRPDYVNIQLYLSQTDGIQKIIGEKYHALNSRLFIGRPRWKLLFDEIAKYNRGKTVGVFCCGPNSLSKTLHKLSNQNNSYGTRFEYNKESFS

[20] = target: NADPH oxidase 5 (Homo sapiens) (UniProt Q96PH1); assay: compounds shifting NOX5 Amplex Red fluorescence – cell-based, HEK293-NOX5, NOX inhibitor project, primary screen (AID 1161); conditions: HEK293-NOX5, ionomycin, 45 min, higher = more signal
Sequence of NADPH oxidase 5 (Homo sapiens) (Q96PH1 whole entry, looked up): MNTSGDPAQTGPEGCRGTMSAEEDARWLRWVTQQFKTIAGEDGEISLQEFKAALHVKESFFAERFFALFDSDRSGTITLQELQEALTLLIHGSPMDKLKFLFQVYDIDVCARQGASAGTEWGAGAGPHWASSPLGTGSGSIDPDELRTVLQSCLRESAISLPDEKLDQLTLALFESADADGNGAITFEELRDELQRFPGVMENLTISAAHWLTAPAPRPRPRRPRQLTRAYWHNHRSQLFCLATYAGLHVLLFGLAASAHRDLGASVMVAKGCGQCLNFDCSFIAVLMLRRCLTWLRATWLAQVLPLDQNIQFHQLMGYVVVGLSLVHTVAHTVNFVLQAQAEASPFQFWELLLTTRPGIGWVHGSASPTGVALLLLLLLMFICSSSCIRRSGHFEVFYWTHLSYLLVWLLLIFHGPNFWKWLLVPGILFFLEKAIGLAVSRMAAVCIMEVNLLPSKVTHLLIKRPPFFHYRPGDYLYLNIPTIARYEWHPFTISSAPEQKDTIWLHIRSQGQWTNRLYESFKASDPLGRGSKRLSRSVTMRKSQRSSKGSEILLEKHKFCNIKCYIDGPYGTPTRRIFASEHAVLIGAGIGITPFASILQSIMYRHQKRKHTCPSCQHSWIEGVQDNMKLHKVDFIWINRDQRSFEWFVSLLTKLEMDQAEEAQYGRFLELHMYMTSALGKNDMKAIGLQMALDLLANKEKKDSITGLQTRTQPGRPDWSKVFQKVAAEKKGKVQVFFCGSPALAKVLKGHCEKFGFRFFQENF

Structure (SMILES)	composite z-score [1]	z-score [2]	z-score [3]	z-score [4]	z-score [5]	composite z-score [6]	composite z-score [7]	composite z-score (Torsin-1A (Homo sapiens) [8])	composite z-score (Torsin-1A (Homo sapiens) [9])	composite z-score [10]	z-score [11]	composite z-score [12]	z-score [13]	z-score [14]	z-score [15]	z-score [16]	z-score [17]	z-score [18]	z-score [19]	z-score [20]
COC(=O)c1c(CC[C@@H](CO)NC(=O)N2CCC[C@H]2Cn2cc(Cc3ccccc3)nn2)oc(C(C)=O)c1C(=O)OC	-0.0725	-0.393 (inactive)	0.726 (inactive)	-0.244 (inactive)	-0.152 (inactive)	-0.114	-0.0736	-0.0521	0.398	1.84	-0.195 (inactive)	-0.177	0.133 (inactive)	0.258 (inactive)	0.876 (inactive)	-0.033 (inactive)	0.567	-1.79 (inactive)	-0.894 (inactive)	-1.85
C=CCNC(=O)[C@@H]1[C@H]2C(=O)O[C@H](c3ccccc3)[C@H](c3ccccc3)N2[C@H](c2ccc(O)cc2)[C@@]12C(=O)N(C(=O)OCCOC)c1ccc(C#CC3(O)CCCCCC3)cc12	-1.3	-1.16 (inactive)	-0.53 (inactive)	-1.28 (inactive)	0.142 (inactive)	-1.23	-0.204	-1.68	-1.47	-0.382	2.23 (inactive)	-0.639	0.776 (inactive)	-0.353 (inactive)	0.469 (inactive)	0.682 (inactive)	0.305	-0.00516 (inactive)	0.395 (inactive)	0.849
C=C[C@@H](OC)[C@H](OC(=O)Nc1ccc(SC)cc1)c1ccc(O)c(F)c1	0.183	-1.57 (inactive)	-1.04 (inactive)	0.847 (inactive)	0.425 (inactive)	-0.376	0.0679	0.242	0.679	1.14	-1.51 (inactive)	0.44	24.7 (active)	7.57 (inactive)	2.98 (inactive)	1.31 (inactive)	-0.618	-2.6 (inactive)	-2.4 (inactive)	-1.26
